sPLA2-III inh = Blocks human group III sPLA2 activity | Q9NZ20 | QFRET BODIPY PC-A2 liposome hydrolysis, fluorescence | inhibition, % at 12.2 µM | hit rate 0.56% among 370,000;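 active = inhibition above mean plus 3 SD of compounds lying within the high and low control bounds, cut at about 19% in these data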
Target sequence (Q9NZ20 whole entry, looked up): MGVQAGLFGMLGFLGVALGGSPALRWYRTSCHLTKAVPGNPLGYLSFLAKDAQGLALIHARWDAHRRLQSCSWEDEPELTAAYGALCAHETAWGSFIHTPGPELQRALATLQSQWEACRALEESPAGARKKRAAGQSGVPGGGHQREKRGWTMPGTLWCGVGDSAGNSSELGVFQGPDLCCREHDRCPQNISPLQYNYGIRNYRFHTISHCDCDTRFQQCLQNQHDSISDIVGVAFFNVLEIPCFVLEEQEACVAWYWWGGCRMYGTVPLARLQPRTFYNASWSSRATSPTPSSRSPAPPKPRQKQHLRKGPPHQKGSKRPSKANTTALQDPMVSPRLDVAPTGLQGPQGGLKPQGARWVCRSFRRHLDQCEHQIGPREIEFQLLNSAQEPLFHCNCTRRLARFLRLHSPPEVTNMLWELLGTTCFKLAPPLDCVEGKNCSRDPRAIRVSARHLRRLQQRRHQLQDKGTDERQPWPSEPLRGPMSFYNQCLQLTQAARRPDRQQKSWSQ
ADAM10 inh = inhibits human ADAM10; recombinant ADAM10, EDANS/DABCYL FRET peptide cleavage, 3 h; inhibition, % at 7 µM; hit rate 0.62% among 370,000; AID 720582;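 active = inhibition above a per-campaign cutoff equal to the mean of compounds falling between control-based bounds plus 3 SD, cut at about 20% in these data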
proKLK7 act = proKLK7 (human) activation, primary screen; P49862; purified proKLK7, EDANS-DABCYL substrate fluorescence; 100% is mature enzyme control, 0% vehicle; activation, % at 7 µM; hit rate 0.9% among 370,000; AID 652039;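 active = activation above the mean of all tested compounds plus 3 SD, computed per campaign excluding outliers beyond control limits, cut at about 13% in these data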
NRP1-CendR mod = NRP-1/CendR interaction modulation. FAM-RPARPAR peptide binding to NRP-1, fluorescence polarization. inhibition, % at 25 µM. hit rate 0.85% among 360,000;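 active = inhibition or corrected inhibition above about 18%, plus a signal ratio from 0.5 to 1.5, limit read from the data, passing the limit was not always enough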
ADAM17 inh = inhibits human ADAM17; P78536; recombinant ADAM17, EDANS/DABCYL FRET peptide cleavage; inhibition, % at 6.95 µM; hit rate 0.83% among 370,000;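 active = inhibition above the mean of compounds lying between control limits plus 3 SD, set per campaign, cut at about 8.5% in these data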
ADAM10 confirm = confirmation of inhibitors of human ADAM10 | shares compounds with ADAM10 inh | ADAM10 QFRET peptide cleavage, EDANS fluorescence | inhibition, % at 6.95 µM | hit rate 1% among 2,100 | AID 743208;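 active = inhibition above about 20% chosen separately for each screening run, limit read from the data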
ADAM17 counter = inhibits human ADAM17 in ADAM10 exosite counter-screen; shares compounds with ADAM10 inh; ADAM17 QFRET peptide cleavage, EDANS fluorescence; inhibition, % at 6.95 µM; hit rate 0.5% among 2,100;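 active = mean triplicate inhibition above the solvent-only control wells' mean plus 3 SD, cut at about 12% in these data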
ADAM10 ctr = counter-screen for ADAM17 exosite inhibitors: inhibitors of human ADAM10; shares compounds with ADAM17 inh; recombinant ADAM10, EDANS/DABCYL FRET peptide cleavage, 3 h; inhibition, % at 6.95 µM; hit rate 47% among 2,900; AID 743256;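 active = mean inhibition over the triplicate runs exceeds the activity threshold set in the earlier primary screen, cut at about 20% in these data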
ADAM17 confirm = human ADAM17 inhibition, confirmation; shares compounds with ADAM17 inh; recombinant ADAM17, EDANS/DABCYL QFRET peptide cleavage; inhibition, % at 6.95 µM; hit rate 65% among 2,900;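 active = mean inhibition across replicates above the hit cutoff set in the primary screen, cut at about 8.5% in these data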
Hits are given with their value; i = inactive; nt = no result given. The list is not random: actives were taken first. Their share in the collection is about 3.4%.

SMILES | sPLA2-III inh | ADAM10 inh | proKLK7 act | NRP1-CendR mod | ADAM17 inh | ADAM10 confirm | ADAM17 counter | ADAM10 ctr | ADAM17 confirm
O=C(Nc1cc(Cl)cc(Cl)c1)c1cccc(OC(F)F)c1 | i | 27 | i | i | 12 | i | i | 23 | 13
C=C(C)CSc1nnc(-c2cc(-c3ccccc3)n[nH]2)n1N | i | i | i | nt | i | nt | nt | nt | nt
COc1cc(OC)c(C(=O)NNC(=S)NC2CCCCC2)cc1OC | i | i | i | i | i | nt | nt | nt | nt
O=[N+]([O-])c1cccnc1N1CCC(c2cc(-c3cccc(C(F)(F)F)c3)n[nH]2)CC1 | i | 20 | i | i | 11 | i | i | 48 | 19
O=C(COc1ccc(Cl)cc1)N1CCN(c2ccc([N+](=O)[O-])c(N3CCCCC3)c2)CC1 | i | 20 | i | i | 8.9 | i | i | 25 | 13
Cc1cc(C(=O)OC(C(=O)Nc2cccc(C(F)(F)F)c2)c2ccccc2)c(C)o1 (stereo not given) | i | 30 | i | i | 16 | i | i | 38 | 24
CCN(CC)C(=O)c1[nH]cnc1C(=O)N[C@@H](CCCCNC(=O)OC(C)(C)C)C(=O)OC(C)(C)C | i | i | i | i | i | nt | nt | nt | nt
CCc1ccc(C2c3[nH]c4ccccc4c3CCN2C(=O)c2cc(C)nn2C)cc1 (stereo not given) | i | 23 | i | i | 13 | i | i | i | 10
Cc1noc(C)c1NC(=O)Nc1ccc2c(c1)C(=O)N(C)[C@H]1CC[C@H](CC(=O)NCc3ccc(Cl)cc3)O[C@@H]1CO2 | i | i | i | nt | i | nt | nt | nt | nt
COC(=O)C1CN(Cc2ccc(OC)cc2)CCS(=O)(=O)N1Cc1ccc(F)cc1 (stereo not given) | i | i | i | nt | i | nt | nt | nt | nt
CCOc1ccc(-c2c(C(=O)N/N=C/c3cccs3)nnn2-c2nonc2N)cc1 | i | i | i | i | i | nt | nt | nt | nt
Nc1[nH]c(C(=O)c2ccccc2)c(-c2cccnc2)c1C(=O)NCCc1c[nH]c2ccccc12 | i | i | nt | nt | i | nt | nt | nt | nt
COc1ccccc1C1N=C(c2ccccc2C)NO1 (stereo not given) | i | i | i | i | i | nt | nt | nt | nt
CCO[C@@H]1OC(C(=O)Nc2ccccc2)=C[C@H](c2ccc(C(F)(F)F)cc2)[C@H]1CCCO | i | i | i | i | i | nt | nt | nt | nt
COC(=O)[C@]12C[C@H](CC(=O)NCc3ccc(C)o3)C(=O)N(Cc3ccc4c(c3)OCO4)C1=C[C@H](C(C)C)O[C@@H]2C1CC1 | i | i | i | nt | i | nt | nt | nt | nt
O=C(Nc1ccc(Br)c(C(F)(F)F)c1)c1ccccc1 | i | 35 | i | i | 13 | i | i | 25 | 15
O=C(NCc1ccccc1)c1cccc(S(=O)(=O)N2CCOCC2)c1 | i | i | i | i | i | nt | nt | nt | nt
CCOC(=O)c1c(NC(=O)COc2ccccc2OCC)sc2c1CC(C)(C)NC2(C)C | nt | nt | nt | i | nt | nt | nt | nt | nt
O=C(O)c1ccc(-c2nc(-c3ccccc3)c(-c3cccs3)[nH]2)cc1 | i | i | i | i | i | nt | nt | nt | nt
Cc1ccc(CN2CCCCC(NC(=O)c3ccc(-c4ccccc4)cc3)C2=O)cc1 (stereo not given) | i | i | i | nt | i | nt | nt | nt | nt
CCOC(=O)C1=CN(Cc2cccc(F)c2)S(=O)(=O)NC1CCc1ccccc1 (stereo not given) | i | 21 | i | i | 12 | i | i | 51 | 20
CCOc1ccccc1NC1=CC(=O)CC(c2ccccc2)C1 (stereo not given) | i | 22 | i | i | 10 | i | i | i | i
O=C(Nc1ccc(F)cc1)OCCCN1C(=O)CCC12CCCCC2 | i | i | i | nt | i | nt | nt | nt | nt
C[C@H](NC(=O)c1nc[nH]c1C(=O)N[C@@H](CCCCNC(=O)OC(C)(C)C)C(=O)OC(C)(C)C)C(=O)OCc1ccccc1 | i | 29 | i | i | 15 | i | i | 42 | 23
Cc1cccc(NC(=S)NNc2ncc(C(F)(F)F)cc2Cl)c1 | i | 21 | i | i | 13 | i | i | i | i
SMILES | sPLA2-III inh | ADAM10 inh | proKLK7 act | NRP1-CendR mod | ADAM17 inh | ADAM10 confirm | ADAM17 counter | ADAM10 ctr | ADAM17 confirm
O=C(Oc1ccc(OC(=O)c2ccco2)c(S(=O)(=O)c2ccc(Cl)cc2)c1)c1ccco1 | i | 26 | i | i | 8.8 | i | i | i | 9.7
CC(C)(C)OC(=O)NCCCC[C@H](NC(=O)c1nc[nH]c1C(=O)NCc1ccc(CNC(=O)OC(C)(C)C)cc1)C(=O)OC(C)(C)C | i | 20 | i | i | 13 | i | i | 29 | 15
CC1C(=O)C(C)C(c2cc(Br)ccc2O)NC1c1cc(Br)ccc1O (stereo not given) | i | 34 | i | i | 15 | i | i | i | i
c1ccc(CN2CCC(Nc3nc(-c4ccccc4)nc4ccccc34)CC2)cc1 | i | 21 | i | i | 8.9 | i | i | 22 | 15
Clc1cccc(NCc2nnc(SCc3ccc(Cl)cc3Cl)o2)c1 | i | 31 | i | i | 9.3 | i | i | i | 14
COc1ccc(C2=Nc3ccccc3NC(=O)C2N(C(=O)c2ccnc3ccccc23)c2ccccc2)cc1 (stereo not given) | i | 33 | i | i | 17 | i | i | 21 | 15
Cc1csc(SCC(=O)Nc2nc(-c3ccccc3)cs2)n1 | i | 22 | i | i | 12 | i | i | i | 14
COC(=O)[C@]1(CNC(=O)C(F)(F)F)CC(=O)N(C)[C@@H]1c1ccccc1 | i | i | i | nt | i | nt | nt | nt | nt
CSCCC(NC(=O)COc1ccccc1)C(=O)OCCOc1ccc(C)cc1 (stereo not given) | i | i | i | i | i | nt | nt | nt | nt
COc1ccc(-n2c(SCC(=O)Nc3cc(C)c(NC(=O)c4ccccc4)cc3OC)nnc2-c2cccnc2)cc1 | i | i | i | nt | i | nt | nt | nt | nt
Cc1cc(F)ccc1C(O)c1ncc(-c2cccc(OCc3ccccc3)c2)[nH]1 (stereo not given) | i | 29 | i | i | 9.7 | i | i | 39 | 20
CCCCNC(=S)NNC(=O)c1sccc1C | nt | nt | nt | i | nt | nt | nt | nt | nt
CCOC(=O)C1CCN(C(=O)C(C)(C)NC(=O)Nc2ccc(Cl)cc2Cl)CC1 | i | i | nt | nt | i | nt | nt | nt | nt
CN(C)S(=O)(=O)c1cccc(NC(=O)CSc2nc3ccccc3n2-c2ccccc2)c1 | i | 20 | i | i | 10 | i | i | 24 | 13
CCCCC(=O)c1ccc(OC(=O)c2ccc([N+](=O)[O-])cc2)cc1 | i | i | i | i | i | nt | nt | nt | nt
